Screen size: about 99,000 compounds; about 390 (0.39%) were called active. Rule as the data show it: active = TR-FRET ratio above about 2000; inactive = the rest. The entries come from a sample that favours actives as a whole.

The nature of this experiment: signal artefacts in PPARgamma/SRC-3 readout – biochemical, TR-FRET ratio, artefact control for PPARgamma SRC-3 recruitment agonists (AID 1048). The settings on record: TR-FRET artefact counter-screen, PPARgamma/SRC-3 format; at 8 µM; active compounds read high. Background: TR-FRET usually uses a lanthanide donor and a delayed reading to cut background.
On to `COc1cc(-n2c(=S)[nH]c3ccc(C)cc3c2=O)c(Cl)cc1Cl`, for which the TR-FRET ratio is 2500 (active).

Regarding `O=C(Cc1ccccc1)N1CCN(C2CCCCCC2)CC1`, the TR-FRET ratio was 1380 (inactive).

As for `Cc1cccc(-n2c(O)c(/C=N/N3CCOCC3)c(=O)[nH]c2=S)c1`, the TR-FRET ratio is 1680 (inactive).

With `Cc1ccccc1N1C(=O)NC(=O)/C(=C\c2cc(C)n(C)c2C)C1=O`, the TR-FRET ratio is 1530 (inactive).

On to `O=C(CCNS(=O)(=O)c1ccccc1)Nc1ccc(Cl)cc1C(=O)c1ccccc1`, for which the TR-FRET ratio is 1450 (inactive).
